In PubChem BioAssay AID2012 (Sanford-Burnham Center for Chemical Genomics, 2009):
The campaign covered roughly 290,000 compounds. About 2,700 (0.93%) were called active. The rule behind the calls is not given here. The sample as a whole holds a higher share of actives than the screen did.

Target: Eukaryotic translation initiation factor 4H (Homo sapiens) (UniProt Q15056)
Assay: human eIF4H binding inhibitors, primary screen, translation initiation inhibitor project, biochemical, uHTS, fluorescence polarization (AID 2012);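 note: calls also rest on retests at 20 µM and on dose response follow-up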
Details: eIF4H fluorescence polarization binding assay, stronger effect = higher value

`COc1ccc(NC(=O)C2=CC(c3ccc(OC)c(OC)c3)=NS(=O)(=O)N2C)cc1` was tested, and the inhibition (at 35 µM) was 1.5% (inactive).
For `C=CCNc1nnc(C)c2ccccc12`, the inhibition (at 35 µM) was -4.9% (inactive).
With `CCC(C)(C)NC(=O)C(c1ccc(O)cc1)N(Cc1ccco1)C(=O)CCC(=O)Nc1ccccn1` (stereo not given) the inhibition (at 35 µM) was -7% (inactive).
For `O=C(Nc1ncc2c(n1)-c1ccccc1OC2)c1ccc(Cl)cc1`, the inhibition (at 35 µM) was -10.3% (inactive).
`C=CCNc1nnc(SCC(=O)N2CCCCC2)c2ccccc12` was tested, and the inhibition (at 35 µM) was 85.7% (active) and the inhibition (confirmation average, at 20 µM) was 54.5%.
For `O=C(Nc1ccc(S(=O)(=O)Nc2ccccn2)cc1)c1ccccc1`, the inhibition (at 35 µM) was -9.1% (inactive).
In the case of `O=c1ccn(Cc2ccccc2Cl)cc1`, the inhibition (at 35 µM) is reported as -2.8% (inactive).
For `O=C1CC(NNc2ccccc2)C(=O)N1c1cccc(Cl)c1` (stereo not given), the inhibition (at 35 µM) was -1.9% (inactive).
`CN(C(=O)c1ccno1)c1nnc(-c2cccnc2)s1` was tested, and the inhibition (at 35 µM) was -2.8% (inactive).
In the case of `CCc1c(C)nc2cc(-c3cccs3)[nH]n2c1=O`, the inhibition (at 35 µM) is reported as 4.5% (inactive).
With `COC(=O)Cc1ccc(NC(=S)NCc2ccc(Cl)cc2)cc1` the inhibition (at 35 µM) was 2% (inactive).
`CC1CN(C(=S)Nc2ccc(S(N)(=O)=O)cc2)CC(C)O1` (stereo not given) was tested, and the inhibition (at 35 µM) was 4.3% (inactive).
With `O=C(Nc1ncc2c(n1)CC(c1ccco1)CC2=O)c1ccc(Cl)cc1` (stereo not given) the inhibition (at 35 µM) was 83.6% (active).
For `O=C(OCc1cc2ccccc2[nH]c1=O)c1cccnc1`, the inhibition (at 35 µM) was -7.3% (inactive).
`CCCCNC(=O)C1(O)c2ccccc2NC(=O)N1c1ccc(Cl)cc1` (stereo not given) was tested, and the inhibition (at 35 µM) was -2.3% (inactive).
With `COc1ccc(Cl)cc1CSc1ncn[nH]1` the inhibition (at 35 µM) was -9.7% (inactive).
`COc1ccc(Nc2ncnc3ccc(Br)cc23)c(OC)c1` was tested, and the inhibition (at 35 µM) was -9.9% (inactive).
For `CCN(CC(=O)NCc1cccs1)C(=O)c1ccccc1F`, the inhibition (at 35 µM) was -2.7% (inactive).
In the case of `N#CC1=C(N)C(C#N)(C#N)[C@H](c2ccsc2)[C@H]2COCC=C12`, the inhibition (at 35 µM) is reported as 113% (inactive) and the inhibition (confirmation average, at 20 µM) is reported as -3.8%.
`C=CCNC(=O)CSc1nc2scc(-c3ccco3)c2c(=O)n1CC=C` was tested, and the inhibition (at 35 µM) was 49.9% (inactive).
In the case of `CN(CC(=O)Nc1c(Cl)cccc1Cl)C(=O)CNC(=O)C1CCCCC1`, the inhibition (at 35 µM) is reported as -8.8% (inactive).
For `NS(=O)(=O)c1ccc(NC(=S)N2CCCC2)cc1`, the inhibition (at 35 µM) was 102% (active) and the inhibition (confirmation average, at 20 µM) was 104%.
`COc1cccc(C(=O)Nc2nnc(S(=O)(=O)N3CCOCC3)s2)c1` was tested, and the inhibition (at 35 µM) was -15.7% (inactive).
With `CCCNC(=O)CSc1nc(Cc2ccccc2)nc2ccccc12` the inhibition (at 35 µM) was -6.2% (inactive).
In the case of `C/C(=N\NC(=O)COc1ccc(C)cc1[N+](=O)[O-])c1ccc2c(c1)OCCO2`, the inhibition (at 35 µM) is reported as -2.1% (inactive).
With `COCc1c(C(=O)N/N=C(\C)c2ccncc2)nnn1-c1nonc1N` the inhibition (at 35 µM) was 1.9% (inactive).
For `O=C(O)CCn1c(Cc2ccccc2)nc2ccccc21`, the inhibition (at 35 µM) was 0.7% (inactive).
`O=C(Cc1ccccc1)n1nc(-c2ccccc2)nc1NCc1ccco1` was tested, and the inhibition (at 35 µM) was -6.8% (inactive).
For `Cc1ccc(-n2c(C)cc(/C=N/Nc3ccc([N+](=O)[O-])cn3)c2C)c(C)c1`, the inhibition (at 35 µM) was 6.6% (inactive).
With `Cc1c(Cl)cnc(NC(=O)COC(=O)c2ccc(S(=O)(=O)NCc3ccco3)cc2)c1Cl` the inhibition (at 35 µM) was 58.6% (active) and the inhibition (confirmation average, at 20 µM) was 87.4%.
For `Cc1ccc(C(C[N+](=O)[O-])c2c(C)cc3ccccn23)cc1` (stereo not given), the inhibition (at 35 µM) was 54.1% (active) and the inhibition (confirmation average, at 20 µM) was 84.9%.
For `Cc1ccc(OCC(=O)NC(C)c2ccccc2)c([N+](=O)[O-])n1` (stereo not given), the inhibition (at 35 µM) was -4.1% (inactive) and the inhibition (confirmation average, at 20 µM) was -2.8%.
In the case of `Fc1cccc(Cl)c1CSc1ccc(-c2ccco2)nn1`, the inhibition (at 35 µM) is reported as 49.1% (inactive).
For `O=C(/C=C/Sc1ncn[nH]1)c1ccc(Cl)cc1`, the inhibition (at 35 µM) was 60.7% (active) and the inhibition (confirmation average, at 20 µM) was 65.7%.
`COc1ccc(CCN(C)C(=O)C23CC4CC(CC(Cl)(C4)C2)C3)cc1OC` was tested, and the inhibition (at 35 µM) was -16.6% (inactive).
For `COc1ccccc1CNC(=O)[C@@H]1CCCN1C(=O)[C@@H]1Cc2ccccc2CN1C(=O)OC(C)(C)C`, the inhibition (at 35 µM) was -6.3% (inactive).
With `NC(=O)c1c(NC(=O)c2ccccc2)sc2c1CCCC2` the inhibition (at 35 µM) was -0.5% (inactive).
For `COc1cccc(S(=O)(=O)NCc2ccc(C(=O)NCc3ccccn3)cc2)c1`, the inhibition (at 35 µM) was -1% (inactive).
In the case of `COc1ccc(C(=O)NC(=S)N2CCCCC2c2cccnc2)cc1OC` (stereo not given), the inhibition (at 35 µM) is reported as 2% (inactive).
For `Cc1c(C2=CCN(S(=O)(=O)c3ccc(Cl)cc3)CC2)c2ccccc2n1C`, the inhibition (at 35 µM) was 91.5% (active) and the inhibition (confirmation average, at 20 µM) was 99.6%.
With `Cc1ccc(S(=O)(=O)N2CCC(C)CC2)cc1C(=O)NCc1ccccn1` the inhibition (at 35 µM) was -2.5% (inactive).
In the case of `O=C(Nc1nnc(S(=O)(=O)N2CCCCCC2)s1)c1cccc(Br)c1`, the inhibition (at 35 µM) is reported as -8.4% (inactive).
`Cc1cc(=O)oc(C)c1C(=O)NCCN(C)Cc1ccccc1` was tested, and the inhibition (at 35 µM) was 6.6% (inactive).
For `O=C(Nc1ccc(Cl)cc1)c1cccc(OC(=S)N2CCOCC2)c1`, the inhibition (at 35 µM) was -8.8% (inactive).
For `CSc1nnc(SCc2nc3sc(C(=O)O)c(C)c3c(=O)[nH]2)s1`, the inhibition (at 35 µM) was 86.3% (active).
`Cc1cc(OC(=O)c2c(Cl)cccc2Cl)nc(C)n1` was tested, and the inhibition (at 35 µM) was -11.4% (inactive).
With `CCN(CC(=O)Nc1ccc(C)c(S(=O)(=O)N(C)C)c1)Cc1ccccc1` the inhibition (at 35 µM) was 6.5% (inactive).
With `CCOc1cccc(=O)c2c(C)n(CC3CCCO3)c(C)c12` (stereo not given) the inhibition (at 35 µM) was 79.5% (active).
For `O=[N+]([O-])c1ccc(NC(=S)N2CCN(c3ccccn3)CC2)cc1`, the inhibition (at 35 µM) was -4.4% (inactive).
With `COC(=O)c1ccc(COc2ccc(/C=C/C(=O)c3ccc(OC)c(CSCC(=O)O)c3)cc2OC)cc1` the inhibition (at 35 µM) was 81% (active) and the inhibition (confirmation average, at 20 µM) was 68.7%.
With `COc1cc(CC(=O)NCc2cccs2)cc(OC)c1OC` the inhibition (at 35 µM) was -15% (inactive).
`COc1cccc(OC)c1C(=O)Nc1c(C(=O)N2CCN(c3ccccn3)CC2)oc2ccccc12` was tested, and the inhibition (at 35 µM) was -10.2% (inactive).
For `CCc1c(-c2ccccc2)nc(N)c(C#N)c1-c1cccs1`, the inhibition (at 35 µM) was -8.4% (inactive).
In the case of `Cc1cc(C)cc(NC(=O)CCN2C(=O)c3ccccc3C2=O)c1`, the inhibition (at 35 µM) is reported as -1.3% (inactive).
`Cc1ccc(O)c(NC(=O)c2cc(-c3ccco3)on2)c1` was tested, and the inhibition (at 35 µM) was -14.1% (inactive).
`Cc1ccc2c(c1)N(CC(=O)N1CCC(C)CC1)C(=O)c1cccnc1O2` was tested, and the inhibition (at 35 µM) was -17.4% (inactive).
